A word on the inhibition: it is the change of the read-out against control, counted positive when it falls.

The results in this text go back to PubChem BioAssay AID1645854 (Buhrlage Lab, Dana-Farber Cancer Institute and Novartis …, 2021).

About 140 (0.3%) of roughly 47,000 compounds were called active. Shown is part of a subset that was picked to be rich in actives. Unmarked numbers belong to inactive results. Rule as the data show it: active = inhibition above about 30%; inactive = the rest.

Chain of Ubiquitin carboxyl-terminal hydrolase 7 (Homo sapiens) (Q93009 whole entry, looked up): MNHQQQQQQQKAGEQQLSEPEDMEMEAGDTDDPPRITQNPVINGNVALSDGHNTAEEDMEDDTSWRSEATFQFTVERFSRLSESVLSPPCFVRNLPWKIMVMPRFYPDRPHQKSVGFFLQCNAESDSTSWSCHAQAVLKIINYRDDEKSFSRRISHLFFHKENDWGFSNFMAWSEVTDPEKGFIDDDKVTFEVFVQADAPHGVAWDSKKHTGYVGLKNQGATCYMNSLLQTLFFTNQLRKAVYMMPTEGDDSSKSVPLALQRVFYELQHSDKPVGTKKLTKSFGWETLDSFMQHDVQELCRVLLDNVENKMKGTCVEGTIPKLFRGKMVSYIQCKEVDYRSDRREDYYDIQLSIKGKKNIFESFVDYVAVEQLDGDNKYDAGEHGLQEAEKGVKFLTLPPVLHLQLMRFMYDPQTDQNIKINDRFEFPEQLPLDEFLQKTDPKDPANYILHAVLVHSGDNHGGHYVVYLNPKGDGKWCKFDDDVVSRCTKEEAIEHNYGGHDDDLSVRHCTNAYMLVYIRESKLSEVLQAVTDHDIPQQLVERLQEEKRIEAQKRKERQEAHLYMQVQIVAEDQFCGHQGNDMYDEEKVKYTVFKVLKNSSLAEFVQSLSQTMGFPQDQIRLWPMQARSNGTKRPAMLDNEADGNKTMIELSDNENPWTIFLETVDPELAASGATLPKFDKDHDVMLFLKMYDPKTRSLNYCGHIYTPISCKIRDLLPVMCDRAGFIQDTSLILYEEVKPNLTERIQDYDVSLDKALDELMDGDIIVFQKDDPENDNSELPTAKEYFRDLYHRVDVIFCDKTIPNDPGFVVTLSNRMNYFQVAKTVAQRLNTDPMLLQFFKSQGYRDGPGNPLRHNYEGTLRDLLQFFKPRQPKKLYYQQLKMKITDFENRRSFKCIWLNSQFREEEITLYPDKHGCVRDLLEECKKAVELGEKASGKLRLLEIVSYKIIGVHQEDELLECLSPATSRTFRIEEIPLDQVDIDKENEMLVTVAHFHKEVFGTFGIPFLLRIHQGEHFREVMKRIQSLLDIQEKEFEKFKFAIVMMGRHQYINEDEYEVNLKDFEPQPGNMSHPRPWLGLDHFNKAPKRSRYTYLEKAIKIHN

This assay addresses Ubiquitin carboxyl-terminal hydrolase 7 (Homo sapiens) (UniProt Q93009). Briefly: inhibitors of human USP7 deubiquitinase (AID 1645854). The note with it: purified USP7, Ub-rhodamine cleavage fluorescence; at 20 µM; active compounds read high.
Take `CN(C(=O)Cn1c(=O)n(CCCC(=O)N2CCc3ccccc3C2)c(=O)c2ccccc21)C1CCCCC1`: the inhibition is -62.2%.
The value for `COc1ccc(C(=O)NC(C(=O)OCC(=O)c2ccc(C)cc2)C(C)C)cc1OC` (configuration not stated) was 3.56%; that for `COc1cccc(CN2CCCC2c2noc(C3CC3)n2)c1` (configuration not stated) was 0.378%.
The value for `Cc1ccccc1Nc1nccc(C2CCCN(C(=O)C3(c4ccccc4)CC3)C2)n1` (configuration not stated) was -0.199%; that for `Cc1nn(Cc2ccccc2)c(C)c1C(=O)NS(=O)(=O)c1ccccc1Cl` was 1.27%; that for `O=S(=O)(c1cc(-c2noc(C3CC3)n2)cs1)N1CCc2ccccc21` was 7.51%.
For `CCCn1nccc1C(=O)NC[C@H]1C[C@@]2(C)[C@@H](O)CCCC[C@H]2N1C(C)=O` the value was 4.78%; for `CN(C(=O)COc1ncnc2c1cnn2-c1ccccc1)C1CCCCC1`, 1.52%.
With `O=C(CC1(O)C(=O)N(CCc2ccccc2)c2ccc(Cl)cc21)c1ccc2c(c1)OCCO2` (configuration not stated), the inhibition was 5.91%.
Turning to `Cc1ccccc1COC(=O)C1CCN(C2=NS(=O)(=O)c3ccccc32)CC1`, the inhibition was -0.994%.
For `O=C(Nc1cc(C(F)(F)F)ccc1-n1cnc2ccccc21)c1ccc(S(=O)(=O)N2CCCCC2)cc1` the value was 12.8%.
For `Cc1cccc(CNC(=O)c2ccc3c(c2)NC(=O)C2CCC(=O)N32)c1` (configuration not stated) the value was 1.1%.
The value for `Cc1nn(C)c(Cl)c1C1CCCN1C(=O)c1ccc(C)n(C)c1=O` (configuration not stated) was 2.77%.
As to `Cc1ccccc1NC(=O)N1CCC(CC(=O)N2CCCCC2)CC1`, the inhibition was 5.39%.
For `Cn1cncc1-c1cncc(CC2CCCN(S(C)(=O)=O)C2)n1` (configuration not stated), the inhibition was 0.0473%.
The value for `CCOC(=O)c1noc2nc(C)n(Cc3nc(-c4ccccc4)oc3C)c(=O)c12` was 1.79%.
The value for `CC(C)n1ncc2c(C(=O)NCc3ccccc3CN(C)C)cc(C3CC3)nc21` was -0.227%; that for `CC1(C)Cc2c(c(-c3ccco3)nc3sc4c(SCCCc5ccccc5)ncnc4c23)CO1` was 56.7% (active); that for `COc1c(O)c2c3c(c1O)C(=O)[C@@]1(O)C(=C3C(C)=CC2=O)O[C@@H](C)C1(C)C` was -76.3%.
On to `Cc1cnc(C(=O)N2CC[C@@H]3[C@H]2CCCC(=O)N3Cc2ccccc2C(F)(F)F)cn1`, for which the inhibition was -3.69%.
For `c1cnc(N2CCC3(CCN(Cc4ccc5c(c4)OCO5)CC3)C2)nc1` the value was 6.59%; for `C[C@H](NC(=O)[C@@H]1Cc2c([nH]c3ccccc23)C2c3ccccc3C(=O)N21)C(=O)NC1CC1` (some centres not stated), -18.8%.
The value for `COc1ccc(-c2cnc(N(C)C)nc2C2CCCCN2)cc1` (configuration not stated) was -4.92%.
The value for `CC1CCC(NC(=O)C2(C)Cc3ccccc3C(=O)N2Cc2ccccc2)CC1` (configuration not stated) was -18.1%.
As to `COc1ccc(-c2nc3ccccc3c3nnc(SCC(N)=O)n23)cc1`, the inhibition is 6.48%.
For `O=C(CSc1ncnc2c1sc1cccc(F)c12)N1CCCCCC1` the value was -136%; for `COc1ccccc1NC(=O)CSc1nc2ccccc2n1S(=O)(=O)c1ccc(Br)cc1`, -6.03%.
The value for `O=C(Nc1ccc(F)cc1F)c1csc2c1CCCCC2` was 3.29%; that for `CC(=O)N1CCC(NC2(Cc3cc(C(C)(C)C)on3)COC2)CC1` was 0.342%.
The value for `CC(/C=C/C(=O)NO)=C\C(C)C(=O)c1ccc(N(C)C)cc1` (configuration not stated) was -1.05%.
Consider `Cc1nc2ccccc2c(=O)n1-c1ccc(F)c(NC(=O)c2ccccc2[N+](=O)[O-])c1`, for which the inhibition is 3.02%.
The value for `Cc1ccccc1CNC(=O)CCc1nc2ccccc2c(=O)n1C` was -6.78%.
